Screening data from PubChem BioAssay.
TEAD-YAP block: TEAD-YAP interaction inhibition, primary screen, TEAD-YAP interaction inhibitor project, luminescence, HEK-TIYL cells; 640,000 tested, 1.4% active; TEAD-Gal4/YAP UAS-luciferase luminescence; AID 1259422, 2018; inhibition, % at 9.12 µM; in the data active = inhibition above about 32%;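 also: 0% = median of test compound wells and 100% = reference inhibitor wells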
GPR151 activ: activators of human GPR151, primary screen, cell-based, PathHunter beta-arrestin, luminescence | 650,000 tested, 1% active | PathHunter beta-arrestin GPR151 cells | activation, % at 11.2 µM | G-protein coupled receptor 151 (Homo sapiens), Q8TDV0; in the data active = activation above about 4.9%;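 also: 0% = median of compound wells and 100% = cells with positive control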
MITF primary: MITF inhibitors, primary screen, biochemical, AlphaScreen, human | AlphaScreen MITF homodimerization, bead proximity signal | 650,000 tested, 0.91% active | Microphthalmia-associated transcription factor (Homo sapiens), O75030 | AID 1259374, 2018 | inhibition, % at 2.6 µM; in the data active = inhibition above about 50%;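 also: 0% = vehicle wells with protein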
Target sequence (O75030 whole entry, looked up): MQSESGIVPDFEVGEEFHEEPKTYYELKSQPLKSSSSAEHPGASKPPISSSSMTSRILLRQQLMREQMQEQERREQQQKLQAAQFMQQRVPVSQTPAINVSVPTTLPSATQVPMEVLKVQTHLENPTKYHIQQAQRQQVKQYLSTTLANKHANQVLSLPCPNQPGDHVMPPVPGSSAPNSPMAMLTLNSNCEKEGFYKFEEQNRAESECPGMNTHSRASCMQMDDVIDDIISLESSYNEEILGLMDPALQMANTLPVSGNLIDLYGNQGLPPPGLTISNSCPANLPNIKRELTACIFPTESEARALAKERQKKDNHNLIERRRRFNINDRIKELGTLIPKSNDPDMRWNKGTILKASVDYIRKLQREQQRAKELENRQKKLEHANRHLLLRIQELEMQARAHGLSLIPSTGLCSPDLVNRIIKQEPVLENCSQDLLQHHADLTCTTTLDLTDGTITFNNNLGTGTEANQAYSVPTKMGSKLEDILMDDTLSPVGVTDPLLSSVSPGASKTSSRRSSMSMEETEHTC
FBW7 activator: FBW7 E3 ligase activators, primary screen, biochemical, AlphaScreen, human. F-box/WD repeat-containing protein 7 (Homo sapiens), Q969H0. AlphaScreen FBW7–phospho-cyclin E peptide binding, activator screen. 650,000 tested, 0.13% active. normalized activity (activation), % at 26.1 µM; in the data active = normalized activity above about 1.9%;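 also: purified mutant Fbw7 with reduced substrate affinity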
MITF confirm: MITF inhibitors, retest of hits, confirmation, biochemical, AlphaScreen, triplicate | shares compounds with MITF primary | AlphaScreen MITF homodimerization, biotin/His-MITF beads | inhibition, % at 2.6 µM | 4,700 tested, 16% active | AID 1259372, 2018;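 active = inhibition above a cutoff derived from the DMSO control wells, cut at about 28% in these data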;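 also: 0% = MITF dimer wells with DMSO only; inhibitors lower the bead chemiluminescence by keeping MITF from dimerizing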
AlphaScreen DR: AlphaScreen optical interference compounds, dose response, counter-screen, biochemical, HTS | 480 tested, 6% active | AID 1259373, 2018 | AlphaScreen optical interference counterscreen, cell-free | shares compounds with MITF primary | IC50, µM; call rule not given here
AS interf ctr: AlphaScreen optical interference compounds, counter-screen for MITF inhibitor project, biochemical, triplicate; shares compounds with MITF primary; LysRS AlphaScreen counterscreen, signal interference; inhibition, % at 2.6 µM; 4,700 tested, 7.6% active; AID 1259376, 2018;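 active = inhibition above a cutoff derived from the DMSO control wells, cut at about 30% in these data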
Numbers without * were called inactive; . = no result shown; ! = a repeat was not active. In the library only some 3.4% were active in any assay of this set; here they are far more common.

SMILES	TEAD-YAP block	GPR151 activ	MITF primary	FBW7 activator	MITF confirm	AS interf ctr	others
Cc1ccc(-c2nc3cc(NC(=O)c4cccnc4)ccc3o2)cc1C	-34	1	63*	0	7	10
OCC1CCCN1c1cc(Nc2ccccc2)ncn1 (stereo unspecified)	-23	-1	12	0	.	.
O=C(O)CCCCC1SCC2NC(=O)NC21 (stereo unspecified)	-2	-1	122*	0	124*	101*
CC(=O)Nc1ccc2nc(NC(=O)c3ccccc3C)sc2c1	-56	-5	-5	0	.	.
Clc1ccccc1CN1CCN(CC2CC=CCC2)CC1 (stereo unspecified)	0	-1	60*	0	6	-5
CCN1CCN(CCOc2ccc(C(=O)c3ccccc3)cc2)CC1	-3	-1	41	0	.	.
O=C(CNC(=O)c1cccc(F)c1)N/N=C/c1cc(Cl)ccc1O	-5	2	-2	0	.	.
CCN1CCN(CCOc2cccc(Br)c2)CC1	8	0	68*	0	15	20
COc1ccccc1NC(=O)C(=O)NCCN1CCOCC1	-4	0	11	0	.	.
O=C(COc1ccccc1F)N1CCN(c2ccc(-c3ccncc3)nn2)CC1	0	-5	4	1	.	.
Cc1oc(C)c(C(=O)O)c1COc1ccccc1C(=O)O	2	-1	51*	0	14	-3
O=C(CNCCCN1CCOCC1)Nc1ccccc1N1CCOCC1	-2	0	84*	0	-8	-7
C/C=C/c1ccc(OCCCN2CCN(CC)CC2)c(OC)c1	-9	0	63*	0	7	19
C/C(=N/NC(N)=O)c1cc(C(C)(C)C)cc2c1CCC2(C)C	-11	2	5	0	.	.
O=C(O)c1cccc(-n2cccc2/C=C2/NC(=O)N(c3ccc(Cl)cc3)C2=O)c1	-8	0	61*	0	36*	10	AlphaScreen DR=>6.5
COc1cc(CN2CCN(Cc3ccco3)CC2)cc(OC)c1OC	4	-1	71*	0	-16	1
Fc1cccc(CN2CCC(N3CCN(c4ccccc4)CC3)CC2)c1	-2	0	77*	0	1	11
COc1cccc(CC2(CO)CCCN(Cc3c(C)nn(C)c3Cl)C2)c1 (stereo unspecified)	4	-2	-2	0	.	.
COc1ccc(/C=C/C(=O)Nc2nc3ccccc3n2C)cc1	-17	-1	17	0	.	.
COc1cc(CN2CCN(C(=O)c3ccccc3)CC2)cc(OC)c1O	3	0	24	0	.	.
CN1CCCN(Cc2ccc([N+](=O)[O-])s2)CC1	0	0	52*	0	4	6
O=C(N/N=C/C=C\c1ccco1)c1ccccn1	-56	0	101*	0	94*	69*
CCc1ccc(/C=N/NC(=O)c2ccoc2C)cc1	23	-9	8	0	.	.
COc1ccc(CCNCC(=O)Nc2ccccc2N2CCOCC2)cc1	-6	1	60*	0	10	12
COCCN(CCOC)C(=O)COC(=O)c1ccc(OC)cc1	3	-1	10	0	.	.
SMILES	TEAD-YAP block	GPR151 activ	MITF primary	FBW7 activator	MITF confirm	AS interf ctr	others
COc1ccc(CNC(=O)c2cnccn2)c(OC)c1	2	0	-16	0	.	.
Cc1cncc(NC(=O)c2cc(N3CCOCC3)cc(-n3cc(NC(=O)Cc4ccccc4)cn3)c2)c1	40*	0	17	0	.	.
COc1ccc(C(=O)Nc2c3c(nn2C(C)(C)C)CS(=O)(=O)C3)cc1	-27	2	-8	0	.	.
COc1cc(CN2CCSCC2)ccc1OCc1ccccc1	-50	1	53*	0	14	24
O=C(C1CCN(Cc2ccccc2)CC1)N1CCN(C/C=C/c2ccccc2)CC1	17	2	60*	0	10	13
Cc1nc(C)c(C(=O)Nc2ccc(Br)cc2)o1	2	-1	56*	0	7	21
C[C@@H](O)C(=O)N1CCCN(S(=O)(=O)c2cccc3cnccc23)CC1	-5	-1	8	0	.	.
COc1ccc(O)c(C=Nc2ccccc2F)c1	-8	1	-10	0	.	.
O=c1c(O)c(-c2ccc(O)cc2O)oc2cc(O)cc(O)c12	0	0	67*!	0	43*	-7	AlphaScreen DR=>6.5
COc1cccc(C(=O)Nc2nc3nc(C)cc(C)c3s2)c1	-7	0	17	0	.	.
Cc1ccc(N2C(=O)N(CC(=O)Nc3ccccc3OC(F)F)C(=O)C2C)cc1 (stereo unspecified)	-8	1	13	0	.	.
COC(=O)C1=C(C(=O)OC)[C@@H]2N(Cc3ccccc3)c3ccccc3[C@@]23C[C@@H](CO)N(C(=O)NC2CCCCC2)C3=N1	.	3	-2	0	.	.
O=C(O)c1cccnc1Nc1ccc([N+](=O)[O-])cc1	36*	-6	21	0	.	.
Cc1cc(=O)n(C)c(=O)n1CCCCCCN1CCOCC1	2	0	55*	0	1	4
COc1ccccc1COCC(O)CNCc1ccncc1 (stereo unspecified)	3	0	70*	0	8	15
O=[N+]([O-])c1ccccc1CN1CCN(Cc2ccc3c(c2)OCO3)CC1	-10	0	59*	0	19	36*
Nc1cc(Br)cnc1N	-18	0	78*	0	80*	9	AlphaScreen DR=>8.6
CN1CCN(C2=CC(=[N+]3CCCCC3)CC(C)(C)C2)CC1	1	-1	7	0	.	.
COc1ccc(O)c(/C=N/NC(=O)c2ccncc2)c1	24	1	20	-1	.	.
O=C(OCC(=O)c1ccc([N+](=O)[O-])cc1)C(=O)OCC(=O)c1ccc([N+](=O)[O-])cc1	3	0	61*	-1	8	29
CCc1ccc(CN2CCN(Cc3ccc(OC)cc3OC)CC2)cc1	-10	-1	66*	1	-9	-2
CC(=O)Nc1cccc(-c2csc(NCc3ccccc3)n2)c1	-4	0	85*	0	9	9
O=C(NCc1ccccn1)C1CCN(S(=O)(=O)N2CCC3(CC2)OCCO3)CC1	1	1	52*	0	17	14
CC(C)C(C)NC(=O)CSc1nnc(NCc2ccccc2)s1 (stereo unspecified)	-9	1	53*	0	3	8
COc1ccc(CN2CCN(C3CCC(c4ccccc4)CC3)CC2)c(OC)c1OC (stereo unspecified)	8	2	53*	0	12	22
